About 8,800 targets were measured; listed, in parts, are those with a hit and a random draw of the rest. About 0.5% of all pairs of compound and target were hits. Unmarked numbers belong to inactive results.
What was measured:
Experiment in all cases: log2 fold change, soluble protein after heating vs DMSO (PISA); higher = thermal stabilisation; K562 lysate, 10 uM; active = over 0.2 and 3.5 SD of the protein, either way, in both replicates (recomputed)
[1] = compound: CN1CC[C@H](c2c(O)cc(O)c3c(=O)cc(-c4ccccc4Cl)oc23)[C@H](O)C1 [alvocidib]
Summary of the method: (§1)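 Thermal stability, expressed as log-two fold change relative to solvent controls, is given from duplicates. Crude K562 extract in PBS pH 7.4 with 1 mM MgCl2, at 1 mg/mL protein, was treated with 10 μM compound for 30 min and heated in aliquots for 3 min across 48°C-58°C. After pooling, adjustment to 0.5% NP-40 at 4°C and centrifugation at 21,000xg for 90 min, supernatant protein was measured by TMTpro 16plex LC-MS/MS with channel sums equalised.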

[2] = compound: CN1CCc2c(c3ccccc3n2Cc2ccc(C(=O)NO)cc2)C1 [Tubastatin A]
Summary of the method: as §1

[3] = compound: CNC(=O)C1=CC=CC=C1NC2=NC(=NC=C2Cl)NC3=C(C=C(C=C3)N4CCOCC4)OC
Summary of the method: as §1

[4] = compound: CNC(=O)c1ccc(Nc2ncc(C(F)(F)F)c(NCc3nccnc3N(C)S(C)(=O)=O)n2)cc1 [defactinib]
Summary of the method: as §1

[5] = compound: CNc1nc(-c2ccc3c(N)n[nH]c3c2)cc(N2C[C@@H](C(=O)NC3CCCCC3)CC[C@H]2C)n1
Summary of the method: as §1

[6] = compound: COC(=O)N[C@@H](C)CNc1nccc(-c2cn(C(C)C)nc2-c2cc(Cl)cc(NS(C)(=O)=O)c2F)n1 [encorafenib]
Summary of the method: as §1

[7] = compound: COC(=O)[C@H](CCSC)NC(=O)C1=C(C=C(C=C1)NC[C@H](CS)N)C2=CC=CC=C2
Summary of the method: as §1

[8] = compound: COc1cc(Nc2ncc3c(n2)-c2ccc(Cl)cc2C(c2c(F)cccc2OC)=NC3)ccc1C(=O)O [alisertib]
Summary of the method: as §1

[9] = compound: COc1cc2nc(-c3cc(F)ccc3O)nc(N[C@@H]3CNC[C@H]3C(C)(C)O)c2cc1OC
Summary of the method: as §1

[10] = compound: COc1cc2ncnc(Nc3ccc(F)c(Cl)c3)c2cc1OCCCN1CCOCC1 [gefitinib]
Summary of the method: as §1

[11] = compound: CS(=O)(=O)CCNCc1ccc(-c2ccc3ncnc(Nc4ccc(OCc5cccc(F)c5)c(Cl)c4)c3c2)o1 [lapatinib]
Summary of the method: as §1

[12] = compound: C[C@@H](Oc1cc(-c2cnn(C3CCNCC3)c2)cnc1N)c1c(Cl)ccc(F)c1Cl [crizotinib]
Summary of the method: as §1

[13] = compound: C[C@H](C1=CC=C(C=C1)C(=O)NC2=C3C=CNC3=NC=C2)N
Summary of the method: as §1

[14] = compound: C[C@H](Nc1ncnc2nc[nH]c12)c1cc2cccc(Cl)c2c(=O)n1-c1ccccc1 [duvelisib]
Summary of the method: as §1

[15] = compound: Cc1cc(Nc2cc(CN3CCOCC3)c3nc(C)c(Cc4ccc(Cl)cc4F)n3n2)n[nH]1 [gandotinib]
Summary of the method: as §1

[16] = compound: Cc1cc(Nc2cc(N3CCN(C)CC3)nc(Sc3ccc(NC(=O)C4CC4)cc3)n2)n[nH]1 [tozasertib]
Summary of the method: as §1

[17] = compound: Cc1ccc(-n2nc(C(C)(C)C)cc2NC(=O)Nc2ccc(OCCN3CCOCC3)c3ccccc23)cc1 [doramapimod]
Summary of the method: as §1

[18] = compound: Cc1ccc(NC(=O)c2ccc(CN3CC[C@H](N(C)C)C3)c(C(F)(F)F)c2)cc1Nc1nccc(-c2cncnc2)n1 [bafetinib]
Summary of the method: as §1

[19] = compound: Cc1cccc(CC(=O)N2CCc3c2ccc(-c2cn(C)c4ncnc(N)c24)c3F)n1
Summary of the method: as §1

[20] = compound: CS(=O)(=O)N1CCN(Cc2cc3nc(-c4cccc5[nH]ncc45)nc(N4CCOCC4)c3s2)CC1 [pictilisib]
Summary of the method: as §1

UniProt Q8WXC6, sequence (Q8WXC6 whole entry, looked up): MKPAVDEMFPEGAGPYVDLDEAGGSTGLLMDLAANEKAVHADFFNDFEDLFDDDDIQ
UniProt Q9BSY9, sequence (Q9BSY9 whole entry, looked up): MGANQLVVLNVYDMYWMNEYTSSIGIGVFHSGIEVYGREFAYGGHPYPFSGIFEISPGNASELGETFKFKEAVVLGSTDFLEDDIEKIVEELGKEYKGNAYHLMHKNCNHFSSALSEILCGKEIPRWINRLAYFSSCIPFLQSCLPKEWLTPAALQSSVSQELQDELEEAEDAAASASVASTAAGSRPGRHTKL
UniProt P30622, sequence (P30622 whole entry, looked up): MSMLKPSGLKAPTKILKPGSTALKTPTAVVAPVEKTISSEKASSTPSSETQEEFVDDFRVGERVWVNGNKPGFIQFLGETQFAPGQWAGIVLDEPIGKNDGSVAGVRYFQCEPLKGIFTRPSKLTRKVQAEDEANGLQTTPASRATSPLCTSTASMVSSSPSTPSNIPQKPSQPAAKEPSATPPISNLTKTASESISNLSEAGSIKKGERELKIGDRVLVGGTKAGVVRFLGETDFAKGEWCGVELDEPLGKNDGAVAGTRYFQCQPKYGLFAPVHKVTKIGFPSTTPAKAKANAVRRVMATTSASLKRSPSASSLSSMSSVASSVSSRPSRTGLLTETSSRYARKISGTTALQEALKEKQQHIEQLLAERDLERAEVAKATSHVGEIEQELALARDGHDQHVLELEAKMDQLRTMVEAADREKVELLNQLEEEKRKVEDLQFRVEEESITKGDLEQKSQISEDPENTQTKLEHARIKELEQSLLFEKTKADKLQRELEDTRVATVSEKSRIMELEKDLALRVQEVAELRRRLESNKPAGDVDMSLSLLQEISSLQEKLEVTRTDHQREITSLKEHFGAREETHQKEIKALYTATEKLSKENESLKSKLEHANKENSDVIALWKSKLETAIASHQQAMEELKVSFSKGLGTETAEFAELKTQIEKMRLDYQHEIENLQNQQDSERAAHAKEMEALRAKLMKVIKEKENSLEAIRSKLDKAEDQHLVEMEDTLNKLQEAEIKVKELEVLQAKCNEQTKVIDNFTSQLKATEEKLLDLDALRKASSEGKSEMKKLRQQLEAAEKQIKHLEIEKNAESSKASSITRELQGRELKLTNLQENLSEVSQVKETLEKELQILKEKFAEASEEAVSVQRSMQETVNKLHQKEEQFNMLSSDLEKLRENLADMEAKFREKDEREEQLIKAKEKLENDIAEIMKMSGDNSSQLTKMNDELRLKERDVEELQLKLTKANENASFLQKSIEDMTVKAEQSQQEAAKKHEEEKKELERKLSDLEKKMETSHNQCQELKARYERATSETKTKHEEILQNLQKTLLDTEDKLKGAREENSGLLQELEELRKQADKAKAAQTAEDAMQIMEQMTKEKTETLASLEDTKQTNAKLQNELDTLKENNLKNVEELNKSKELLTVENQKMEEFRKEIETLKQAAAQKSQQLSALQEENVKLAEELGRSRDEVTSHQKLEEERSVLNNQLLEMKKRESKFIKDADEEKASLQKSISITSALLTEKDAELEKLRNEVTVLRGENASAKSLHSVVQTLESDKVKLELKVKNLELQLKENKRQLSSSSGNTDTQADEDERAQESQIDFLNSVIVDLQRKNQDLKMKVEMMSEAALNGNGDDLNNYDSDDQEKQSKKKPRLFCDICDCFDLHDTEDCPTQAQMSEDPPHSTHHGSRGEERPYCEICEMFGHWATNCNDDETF
UniProt Q96KA5, sequence (Q96KA5 whole entry, looked up): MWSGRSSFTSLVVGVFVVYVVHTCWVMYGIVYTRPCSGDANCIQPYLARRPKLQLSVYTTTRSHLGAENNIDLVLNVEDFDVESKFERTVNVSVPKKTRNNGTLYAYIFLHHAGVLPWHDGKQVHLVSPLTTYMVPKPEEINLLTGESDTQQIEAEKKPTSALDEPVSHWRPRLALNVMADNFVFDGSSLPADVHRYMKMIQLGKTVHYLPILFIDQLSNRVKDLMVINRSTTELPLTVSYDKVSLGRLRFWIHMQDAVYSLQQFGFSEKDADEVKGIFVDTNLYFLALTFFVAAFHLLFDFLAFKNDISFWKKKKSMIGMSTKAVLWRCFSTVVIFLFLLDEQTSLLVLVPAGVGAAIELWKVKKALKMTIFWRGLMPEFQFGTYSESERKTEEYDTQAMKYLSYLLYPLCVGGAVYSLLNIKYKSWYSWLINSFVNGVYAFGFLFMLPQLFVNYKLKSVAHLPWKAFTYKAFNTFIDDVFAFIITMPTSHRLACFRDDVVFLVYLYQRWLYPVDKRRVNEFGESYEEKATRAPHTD
UniProt Q9Y600, sequence (Q9Y600 whole entry, looked up): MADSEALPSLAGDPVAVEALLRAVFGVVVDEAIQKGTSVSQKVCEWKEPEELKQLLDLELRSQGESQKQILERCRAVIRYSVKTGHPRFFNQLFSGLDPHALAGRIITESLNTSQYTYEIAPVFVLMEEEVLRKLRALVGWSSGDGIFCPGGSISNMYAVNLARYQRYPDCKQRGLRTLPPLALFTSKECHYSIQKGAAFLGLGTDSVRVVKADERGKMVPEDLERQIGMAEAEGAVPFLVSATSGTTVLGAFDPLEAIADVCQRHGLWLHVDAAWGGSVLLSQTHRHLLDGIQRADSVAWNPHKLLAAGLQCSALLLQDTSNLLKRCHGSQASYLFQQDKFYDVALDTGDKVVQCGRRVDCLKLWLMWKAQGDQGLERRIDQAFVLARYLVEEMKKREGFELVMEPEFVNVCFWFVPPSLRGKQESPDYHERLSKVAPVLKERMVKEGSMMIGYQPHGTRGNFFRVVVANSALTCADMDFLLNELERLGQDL
UniProt Q15398, sequence (Q15398 whole entry, looked up): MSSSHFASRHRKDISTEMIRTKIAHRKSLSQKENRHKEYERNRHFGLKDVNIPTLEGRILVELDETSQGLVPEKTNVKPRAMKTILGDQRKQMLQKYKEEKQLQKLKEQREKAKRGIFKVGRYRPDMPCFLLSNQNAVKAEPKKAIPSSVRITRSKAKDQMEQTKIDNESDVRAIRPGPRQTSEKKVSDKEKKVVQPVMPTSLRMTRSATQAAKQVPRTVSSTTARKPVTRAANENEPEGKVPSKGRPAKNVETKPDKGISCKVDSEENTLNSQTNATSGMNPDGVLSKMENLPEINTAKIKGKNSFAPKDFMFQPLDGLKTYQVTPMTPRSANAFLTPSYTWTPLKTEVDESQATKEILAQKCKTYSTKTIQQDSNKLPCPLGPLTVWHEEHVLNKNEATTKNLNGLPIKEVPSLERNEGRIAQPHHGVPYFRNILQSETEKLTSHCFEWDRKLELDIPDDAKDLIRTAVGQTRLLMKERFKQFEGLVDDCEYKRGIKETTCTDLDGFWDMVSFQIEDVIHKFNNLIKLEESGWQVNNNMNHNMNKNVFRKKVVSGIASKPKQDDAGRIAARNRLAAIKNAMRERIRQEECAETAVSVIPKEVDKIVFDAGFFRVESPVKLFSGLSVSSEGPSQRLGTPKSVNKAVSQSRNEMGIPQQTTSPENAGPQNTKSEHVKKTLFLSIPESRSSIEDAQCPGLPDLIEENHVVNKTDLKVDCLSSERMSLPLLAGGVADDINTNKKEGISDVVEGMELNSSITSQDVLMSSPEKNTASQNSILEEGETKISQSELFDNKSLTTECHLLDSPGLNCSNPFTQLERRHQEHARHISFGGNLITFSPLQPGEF
UniProt P50570, sequence (P50570 whole entry, looked up): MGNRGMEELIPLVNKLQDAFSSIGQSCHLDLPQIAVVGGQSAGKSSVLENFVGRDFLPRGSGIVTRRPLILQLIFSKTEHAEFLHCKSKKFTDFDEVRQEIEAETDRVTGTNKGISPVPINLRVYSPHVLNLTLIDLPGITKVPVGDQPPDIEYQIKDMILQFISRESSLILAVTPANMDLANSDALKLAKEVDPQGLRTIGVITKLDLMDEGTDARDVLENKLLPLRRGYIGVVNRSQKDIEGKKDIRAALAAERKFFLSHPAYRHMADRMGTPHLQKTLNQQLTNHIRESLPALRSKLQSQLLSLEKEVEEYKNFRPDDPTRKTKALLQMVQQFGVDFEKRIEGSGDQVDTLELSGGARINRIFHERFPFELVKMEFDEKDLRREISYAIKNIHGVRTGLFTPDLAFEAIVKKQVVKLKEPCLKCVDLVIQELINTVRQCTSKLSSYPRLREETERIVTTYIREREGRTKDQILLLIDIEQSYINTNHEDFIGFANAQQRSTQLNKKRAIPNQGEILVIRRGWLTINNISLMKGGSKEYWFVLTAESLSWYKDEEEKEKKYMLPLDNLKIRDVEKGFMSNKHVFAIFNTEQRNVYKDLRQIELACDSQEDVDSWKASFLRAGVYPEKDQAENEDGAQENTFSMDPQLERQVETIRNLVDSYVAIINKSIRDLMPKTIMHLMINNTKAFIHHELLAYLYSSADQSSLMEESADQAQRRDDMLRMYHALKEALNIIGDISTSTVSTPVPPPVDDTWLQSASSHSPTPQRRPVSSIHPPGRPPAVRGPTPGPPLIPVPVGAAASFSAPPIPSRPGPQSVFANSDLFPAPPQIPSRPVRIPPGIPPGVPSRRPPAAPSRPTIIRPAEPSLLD
UniProt Q6ZWL3, sequence (Q6ZWL3 whole entry, looked up): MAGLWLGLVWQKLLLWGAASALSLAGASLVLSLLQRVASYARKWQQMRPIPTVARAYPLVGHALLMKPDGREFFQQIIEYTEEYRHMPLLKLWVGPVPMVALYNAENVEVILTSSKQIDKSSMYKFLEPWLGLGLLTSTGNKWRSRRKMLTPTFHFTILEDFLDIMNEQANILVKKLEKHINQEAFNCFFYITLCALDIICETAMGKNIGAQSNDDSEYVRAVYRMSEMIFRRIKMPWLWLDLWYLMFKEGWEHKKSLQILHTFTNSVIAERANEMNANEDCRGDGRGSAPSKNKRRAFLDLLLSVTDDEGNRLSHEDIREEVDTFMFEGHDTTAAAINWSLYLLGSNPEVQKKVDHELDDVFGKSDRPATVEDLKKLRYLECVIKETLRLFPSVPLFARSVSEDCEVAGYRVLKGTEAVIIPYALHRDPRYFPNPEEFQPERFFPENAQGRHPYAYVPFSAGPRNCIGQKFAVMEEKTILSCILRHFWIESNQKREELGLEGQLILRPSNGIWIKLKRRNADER

Target | log2 fold change [1] | log2 fold change [2] | log2 fold change [3] | log2 fold change [4] | log2 fold change [5] | log2 fold change [6] | log2 fold change [7] | log2 fold change [8] | log2 fold change [9] | log2 fold change [10] | log2 fold change [11] | log2 fold change [12] | log2 fold change [13] | log2 fold change [14] | log2 fold change [15] | log2 fold change [16] | log2 fold change [17] | log2 fold change [18] | log2 fold change [19] | log2 fold change [20]
CLPTM1L (UniProt Q96KA5) | 0.001 | -0.064 | -0.131 | 0.015 | -0.204 | 0.021 | -0.029 | 0.054 | -0.097 | 0.011 | -0.095 | -0.021 | -0.092 | -0.049 | -0.233 (active) | 0.004 | -0.098 | -0.064 | 0.137 | –
CNIH4 (UniProt Q9P003) | – | 0.1 | 0.048 | 0.442 | 0.049 | 0.06 | -0.249 | 0.1 | 0.031 | 0.17 | 0.005 | -0.055 | – | 0.092 | – | -0.06 | -0.082 | -0.248 | – | -0.139
CRLS1 (UniProt Q9UJA2) | 0.056 | 0.007 | 0.068 | – | – | – | – | 0.076 | -0.017 | 0.079 | -0.003 | -0.086 | 0.084 | – | -0.105 | – | -0.062 | -0.437 | -0.176 | -0.107
COL6A3 (UniProt P12111) | 0.045 | 0.017 | -0.126 | – | 0.13 | – | – | -0.323 | – | 0.164 | – | -0.023 | -0.04 | 0.013 | -0.036 | – | 0.032 | 0.036 | 0.048 | -0.019
DPY19L3 (UniProt Q6ZPD9) | – | – | -0.105 | -0.039 | – | 0 | -0.096 | – | -0.042 | – | -0.077 | -0.107 | – | – | – | 0.057 | -0.081 | -0.113 | – | -0.268
DDR1 isoform 5 (UniProt Q08345) | -0.034 | 0.052 | – | – | 0.147 | 0.044 | -0.094 | 0 | – | 0.046 | – | -0.712 (active) | 0.097 | -0.051 | -0.305 | – | – | 0.101 | 0.007 | -0.075
CIC (UniProt I3L1Q4) | – | – | – | – | – | – | – | – | – | – | – | – | – | – | – | – | – | 0.021 | – | 0.065
CSAD isoform 3 (UniProt Q9Y600) | – | 0.082 | -0.044 | – | – | – | – | – | – | – | – | -0.123 | – | – | – | – | 0.035 | 0.046 | – | -0.123
DALRD3 (UniProt Q5D0E6) | -0.016 | – | -0.026 | 0.033 | – | 0.054 | -0.391 | – | -0.004 | – | 0.021 | – | -0.131 | – | -0.087 | 0.139 | – | – | 0.096 | –
CLIP1, A0A3B3ITA2 | -0.036 | 0.152 | – | -0.077 | – | – | – | – | – | – | – | -0.033 | -0.222 | – | 0.55 | – | -0.138 | – | 0.269 | –
CLIP1 isoform 2 (UniProt P30622) | 0.029 | 0.117 | -0.085 | – | 0.088 | -0.012 | -0.015 | -0.033 | -0.017 | -0.005 | 0.066 | 0.018 | -0.103 | -0.053 | 0.135 | 0.047 | 0 | 0.031 | 0 | –
CSRP2 (UniProt Q16527) | -0.028 | – | – | – | – | -0.046 | -0.056 | – | – | – | – | -0.157 | -0.018 | – | -0.068 | 0.118 | 0.051 | 0.072 | 0.052 | -0.063
DLGAP5 isoform 3 (UniProt Q15398) | 0 | – | – | – | -0.051 | – | – | – | – | – | – | – | -0.176 | -0.098 | 0.05 | – | – | 0.031 | -0.505 | 0.092
CSDE1 isoform 3 (UniProt O75534) | 0.029 | -0.014 | – | – | – | – | – | -0.011 | 0.28 | -0.09 | 0.184 | -0.179 | 0.139 | – | -0.043 | – | 0.055 | 0.126 | -0.058 | -0.141
CLASP2 (UniProt O75122) | -0.139 | -0.066 | – | 0.002 | – | 0.058 | -0.071 | 0.182 | 0.037 | -0.047 | 0.003 | 0.127 | -0.086 | – | -0.031 | 0.052 | -0.001 | -0.199 | 0.067 | –
CSNK1A1 (UniProt P48729) | 0.007 | -0.105 | – | 0.077 | 0.019 | 0.081 | -0.005 | – | 0.049 | -0.005 | -0.099 | -0.049 | 0.084 | -0.034 | -0.077 | -0.068 | 0.027 | 0 | -0.01 | 0.084
CSNK1A1 isoform 3 (UniProt P48729) | – | -0.138 | – | – | 0.068 | – | – | – | – | – | – | – | – | -0.077 | – | – | – | – | – | –
DAZAP1 (UniProt K7EQ02) | – | – | – | – | – | – | – | 0.071 | – | -0.084 | – | – | – | – | – | – | – | – | – | –
DNM2 isoform 4 (UniProt P50570) | -0.16 | -0.095 | -0.278 | – | 0.055 | 0.13 | 0.06 | -0.007 | -0.032 | 0.029 | 0.031 | 0.014 | -0.16 | 0.015 | -0.134 | -0.084 | 0.066 | – | 0.16 | –
CSNK1D (UniProt P48730) | 0.244 | -0.085 | – | 0.103 | -0.091 | 0.041 | 0.013 | 0 | -0.131 | -0.023 | -0.098 | 0.052 | -0.153 | 0.007 | 0.059 | 0.008 | -0.011 | -0.01 | -0.177 | 0.066
CHFR (UniProt Q96EP1) | – | -0.052 | 0.004 | -0.61 (active) | -0.032 | 0.063 | -0.084 | 0.033 | 0.008 | -0.03 | -0.062 | -0.051 | – | 0.023 | – | -0.063 | -0.012 | – | – | –
COL12A1 (UniProt Q99715) | – | – | 0.095 | -0.059 | 0.531 | 0.003 | -0.092 | – | 1.32 (active) | – | -0.117 | -0.031 | – | 0.086 | – | -0.021 | 0.88 | – | – | –
COPS9 (UniProt Q8WXC6) | – | -0.272 | 0.087 | – | – | – | – | – | 0.163 | – | 0.148 | – | – | – | – | – | – | – | – | –
CYP4V2 (UniProt Q6ZWL3) | – | -0.1 | -0.007 | – | 0.045 | – | – | – | -0.066 | – | 0.049 | 0.12 | – | 0.031 | – | – | 0.027 | 0.177 | – | -0.441 (active)
DESI2 (UniProt Q9BSY9) | -0.07 | – | – | 0.016 | – | -0.057 | -0.014 | – | – | – | – | – | -0.095 | – | -0.078 | -0.095 | – | – | 0.316 | –
DONSON (UniProt Q9NYP3) | 0.04 | -0.079 | 0.069 | – | 0.005 | – | – | -0.05 | 0.028 | 0.075 | -0.012 | -0.012 | -0.32 | 0.007 | 0.196 | – | 0.07 | -0.033 | -0.157 | -0.019

Source: the supplement of paper PMC10849652
